By inhibition is commonly meant the relative decrease from the control value, in per cent.

Results on 89 molecules are retold here after PubChem BioAssay AID2221 (Broad Institute, 2009).

The campaign covered roughly 290,000 compounds. About 2,200 (0.76%) were called active. Shown is part of a subset that was picked to be rich in actives. Unmarked numbers belong to inactive results. Cut-off read from the data, not from the text of the source: active = inhibition above about 30%; inconclusive = no clear call, values can overlap the other calls; inactive = below that.

Chain of Protein RecA (Mycobacterium tuberculosis (strain ATCC 25618 / H37Rv)) (P9WHJ3 whole entry, looked up): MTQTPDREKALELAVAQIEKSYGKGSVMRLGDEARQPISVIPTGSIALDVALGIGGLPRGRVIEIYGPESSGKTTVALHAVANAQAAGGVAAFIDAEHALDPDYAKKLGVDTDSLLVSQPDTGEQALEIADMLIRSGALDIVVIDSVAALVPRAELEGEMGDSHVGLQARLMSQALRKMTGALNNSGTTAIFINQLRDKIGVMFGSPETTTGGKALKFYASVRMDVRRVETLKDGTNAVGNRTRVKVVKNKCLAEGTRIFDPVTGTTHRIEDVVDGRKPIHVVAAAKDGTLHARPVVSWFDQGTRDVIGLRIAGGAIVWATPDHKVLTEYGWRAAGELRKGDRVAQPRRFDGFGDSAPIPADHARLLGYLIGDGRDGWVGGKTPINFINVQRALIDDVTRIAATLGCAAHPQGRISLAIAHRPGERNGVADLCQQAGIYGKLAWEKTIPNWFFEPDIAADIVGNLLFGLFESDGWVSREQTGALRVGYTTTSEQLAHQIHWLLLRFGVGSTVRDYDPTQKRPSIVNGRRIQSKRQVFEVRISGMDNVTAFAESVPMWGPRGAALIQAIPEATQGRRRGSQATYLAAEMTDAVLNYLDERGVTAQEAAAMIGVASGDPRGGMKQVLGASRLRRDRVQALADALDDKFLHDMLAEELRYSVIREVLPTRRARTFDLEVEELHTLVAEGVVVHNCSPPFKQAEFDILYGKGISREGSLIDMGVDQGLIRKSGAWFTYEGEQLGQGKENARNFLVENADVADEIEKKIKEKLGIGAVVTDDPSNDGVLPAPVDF

This assay concerns the target Protein RecA (Mycobacterium tuberculosis (strain ATCC 25618 / H37Rv)) (UniProt P9WHJ3). Description: Mtb RecA intein splicing inhibitors, primary screen, biochemical, fluorescence, HTS (AID 2221).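 Note: 0% = vehicle wells and 100% = reference inhibitor control wells.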 The settings on record: cell-free RecA intein splicing, stronger effect = higher value, concentration not given here.
With `COc1ccc(C2C(C#N)=C(N)Oc3n[nH]c(C)c32)cc1CN1CCN(c2ccc(F)cc2)CC1` (centres undefined), the inhibition is 49.8% (active).
The result for `O=C(Cc1ccccc1)Nc1cccc(NC(=O)c2ccccc2)c1` reads -3.56%; that for `CC(=O)N1CCN(C(=O)C2(NC(=O)Nc3ccc(C)cc3)CCCCC2)CC1`, -0.697%; that for `O=C(O)c1cccc(S(=O)(=O)Nc2ccc(O)cc2Sc2nc3ccccc3s2)c1`, -3.82%.
For the molecule `COCCc1nn2c(=O)cc(COC(=O)c3cc(OC)c(OC)c(OC)c3)nc2s1`, the inhibition was 0.818%.
For `Cc1cc(/C=C2/SC(=O)N(CC(=O)OC(C)C)C2=O)c(C)n1C`, the inhibition was -2.4%.
As to `O=C(CCCN1C(=O)/C(=C\c2ccccc2)SC1=S)Nc1ccccc1O`, the inhibition is -1.47%.
In the case of `Cc1ccc(CS(=O)(=O)c2ncc(Cl)c(C(=O)Nc3nnc(C)s3)n2)cc1`, the inhibition was 61% (active).
Then `CCOP(=O)(OCC)C(Nc1ccc([N+](=O)[O-])cc1)c1ccc(Cl)cc1` (centres undefined), with 5.51%; and `CCOC(=O)c1nc(Nc2ccc(C(=O)OC)cc2)c2ccccc2n1`, with -6.39%.
The result for `CCOC(=O)c1ccc(Nc2cc3ccccc3c(=O)[nH]2)cc1` reads 62.4% (active); that for `CSc1nnc(NC(=O)c2nc(S(=O)(=O)Cc3ccc(C)cc3)ncc2Cl)s1`, 82.8% (active).
For the molecule `COc1ccc2c(c1)C(=C(C#N)C#N)C(=O)N2CCc1ccccc1`, the inhibition was 61.5% (active).
Turning to `CCOC(=O)N1CCN(C(c2cccnc2)c2ccc3cccnc3c2O)CC1` (centres undefined), the inhibition is 9.76%.
As to `O=C(Cc1c[nH]c2ccccc12)OCCOC(=O)Cc1c[nH]c2ccccc12`, the inhibition was 1.52%.
Take `COCCN1CCN(C(=O)c2cc(COc3ccc(F)cc3Cl)on2)CC1`: the inhibition is -1.15%.
Then `CCN1CCC2(CC1)N=C(c1ccc(F)cc1)C(=S)N2C(=O)c1ccc(C)cc1`, with 1.27%.
The result for `CC(C)CC(=O)Nc1nnc(S(=O)(=O)N(C)c2ccc(Cl)cc2)s1` reads -1.1%.
Consider `CCCc1[nH]nc2c1C(c1ccc(OC(=O)c3ccco3)cc1)C(C#N)=C(N)O2` (centres undefined), for which the inhibition is 81.6% (active).
For the molecule `CCCCOC(=O)CNc1nnc(SCC(=O)OCC)[nH]c1=O`, the inhibition was 77.5% (active).
For the molecule `O=C(CN(C(=O)CNC(=O)c1cccs1)c1cccc(F)c1)NC1CCCCC1`, the inhibition was 2.36%.
The result for `COc1ccccc1C(=O)NNC(=O)CCN1C(=O)/C(=C\c2ccccc2)SC1=S` reads 1.3%; that for `O=C(c1ccc(Cl)cc1)n1cnc2ccccc21`, 48.8% (active); that for `CC(=O)c1cccc(NC(=O)c2ccncc2)c1`, -0.301%.
The result for `CCCc1cc(=O)oc2c(C)c(OCC(=O)Nc3ccccn3)ccc12` reads 0.212%.
Then `COc1ccc(CCNC(=O)CCC(=O)NC2CCCCC2)cc1OC`, with -0.371%; and `CC(C(=O)c1ccc(-c2ccccc2)cc1)[n+]1cccc(Br)c1` (centres undefined), with 0.227%.
In the case of `C[C@]12C=CC(=O)C=C1CC[C@@H]1[C@@H]2C(=O)C[C@@]2(C)[C@H]1CC[C@]2(O)C(=O)CO`, the inhibition was 1.39%.
Then `O=C(Nc1ccc(Cl)c(Cl)c1)c1ccccc1NC(=O)C1CC=CCC1C(=O)O` (centres undefined), with 0.473%.
The result for `O=C(CCN1C(=O)[C@@H]2Cc3ccccc3CN2C1=O)NCc1ccccc1` reads -0.00645%.
Regarding `CSc1ccccc1NC(=O)C(C)N1C(=O)c2ccccc2S1(=O)=O` (centres undefined), the inhibition was 1.38%.
The result for `Cc1ccc(SCc2cc(=O)[nH]c(N3CCCCC3)n2)cc1` reads 1.86%; that for `O=C(Cc1ccc2c(c1)CCCC2)Nc1ccccc1Cl`, 5.79%.
The result for `CC(CCn1cccn1)NC(=O)CCc1nnc(CCc2ccccc2)o1` (centres undefined) reads 36.9% (active).
Then `Cn1c2ccccc2n2c(=O)c(=O)n(CC(=O)c3ccc(F)cc3)nc12`, with -7.28%.
`CCc1ccccc1N(CC(=O)NCC1CCCO1)C(=O)CCC(=O)Nc1nccs1` (centres undefined): the inhibition is -1.77%.
Then `COC(=O)CC1=NN(c2nc(C)cc(C)n2)C(=O)C1`, with 36.2% (active); and `CCOc1ccc(NC(=O)c2nc(SCC)ncc2Cl)cc1`, with -3.31%; and `COc1ccc(C(=O)NC(=S)NNC(=O)CCc2ccccc2)cc1`, with 34.5% (active).
Then `Cc1n[nH]c(C)c1S(=O)(=O)N1CCCC(C(=O)Nc2ccc(Br)cc2)C1` (centres undefined), with -13.2%; and `O=C1Nc2cc(C(=O)N3CCC(N4CCCCC4)CC3)ccc2S/C1=C\c1ccccc1`, with 1.2%.
The result for `Cc1cc(C)n2nc(C(=O)NC(C)(C)C)nc2n1` reads -3.67%; that for `S=C(NCC1COc2ccccc2O1)Nc1ccc(Br)cc1` (centres undefined), 2.68%; that for `COc1ccc(NC(=O)c2cc(-c3ccc(C)cc3)on2)cc1`, -0.468%.
Turning to `CCSc1nnc(NC(=O)c2ccc(C)cc2)s1`, the inhibition was 2.42%.
The result for `COc1ccc(/C=C2/C(=O)N(c3ccccc3)N=C2C)c(OC)c1` reads 70% (active).
For the molecule `Cc1ccc(/C=C2\SC(=S)N(CCC(=O)Nc3ccc(O)cc3)C2=O)cc1`, the inhibition was 3.35%.
Then `Cc1ccc(C)c(NC(CC(=O)c2ccccc2)C(=O)OCC(=O)c2cccs2)c1` (centres undefined), with -3.12%.
The result for `O=S(=O)(Nc1n[nH]c(C(F)(F)F)n1)c1ccccc1` reads -1.49%; that for `CCOC(=O)CSc1nc(C)c(Oc2ccc(Cl)cc2Cl)c(=O)[nH]1`, 1.85%; that for `Cc1ccccc1C(=O)N1CCC(C(=O)Nc2ccc(S(=O)(=O)N(C)C(C)C)cc2)CC1`, 0.242%.
Then `Cc1nc(CNS(=O)(=O)c2cc([N+](=O)[O-])ccc2C)cs1`, with -3.48%.
In the case of `CNC(=O)COC(=O)c1cc(-c2ccc(OC)cc2)nc2ccccc12`, the inhibition was -2.37%.
The result for `CC(C)c1ccc(N(C(=O)c2ccco2)C(C(=O)NC2CCCC2)c2cccnc2)cc1` (centres undefined) reads 2.58%.
In the case of `CCOC(=O)C1=C(c2ccc(OC)cc2)C(=O)c2ccccc2C1=O`, the inhibition was 83.5% (active).
Then `CCc1cccc(NC(=O)CCC(=O)O)c1`, with -2.03%; and `C=CCN1C(=NC(=O)COc2ccccc2)SC2CS(=O)(=O)CC21` (centres undefined), with -0.786%; and `O=C(c1cccc(N2CCCC2=O)c1)N1CCOCC1`, with 2.18%.
On to `COc1ccc(CNC(=O)CN(c2ccc(OC)c(Cl)c2)S(=O)(=O)c2ccc(C)cc2)cc1`, for which the inhibition was -0.316%.
Then `O=C(c1[nH]ncc1-c1ccc(Cl)cc1)C1CO1` (centres undefined), with 33% (active).
The result for `CC1=NN(c2cccc(Cl)c2)C(=O)C12CC(C)=C(C)CS2` (centres undefined) reads 31.7% (active); that for `O=C(Nc1ncccc1O)c1ccc(S(=O)(=O)N2CCCCCC2)cc1`, -0.935%; that for `CC(=O)c1ccc(NC(=O)c2ccc3c(Cl)c4c(nc3c2)CCCC4)cc1`, -0.115%.
Then `CN(c1ccc(OCC(=O)O)cc1)S(=O)(=O)c1ccc2ccccc2c1`, with 1.36%.
On to `CCc1ccc2c(c1)cc(CN(C(=S)Nc1ccccc1Cl)C1CC1)c1nnnn12`, for which the inhibition is -0.332%.
Then `CC1=NN(c2ccc(Cl)c(C(=O)O)c2)C(=O)/C1=C/c1ccc(-c2ccccc2[N+](=O)[O-])o1`, with 7.48%; and `Cc1cc(C(=O)N/N=C/c2ccccc2[N+](=O)[O-])c(C)o1`, with -1.48%.
The result for `COc1ccccc1-n1nnnc1S(=O)(=O)Cc1ccc(Cl)cc1` reads 81.5% (active); that for `COc1ccc(CN(C)C(=O)CC(c2ccccc2)c2ccccc2)cc1`, 12%; that for `Cc1csc(CN(C)C(=O)CC2C(=O)NCCN2CC(C)(C)C)n1` (centres undefined), -5.7%.
Then `COc1ccccc1C1C(C#N)=C(N)Oc2c1c(-c1ccccc1)nn2-c1ccccc1` (centres undefined), with 35.8% (active).
Regarding `O=C(c1ccc[nH]c1=S)N1CCN(S(=O)(=O)c2ccc(Br)cc2Cl)CC1`, the inhibition is -3.23%.
As to `O=C(COc1coc(CN2CCN(c3ccccc3F)CC2)cc1=O)N1CCc2ccccc21`, the inhibition was -2.58%.
Then `O=c1[nH]n2c(-c3ccccc3)nc(O)c2c2ccccc12`, with -1.37%; and `O=[N+]([O-])c1ccc2nc(-c3ccccn3)[nH]c2c1`, with 0.606%; and `CCOC(=O)CSc1nnc(CNC(=O)c2cccs2)n1-c1cc(OC)ccc1OC`, with -0.643%.
The result for `CC(=O)n1c(C=Nc2ccccc2)c(O)c2ccccc21` reads -25.1%.
Then `CCOc1ccc(C(c2c(C)[nH][nH]c2=O)c2c(C)[nH][nH]c2=O)cc1OCC`, with 98.1% (active).
On to `COc1ccc(N2CCN(C(=O)COc3ccc4c(C)cc(=O)oc4c3)CC2)cc1`, for which the inhibition is -4.41%.
Then `CCN1C(=O)[C@@H]2[C@@H](c3ccc(-c4ccccc4)cc3)N3CCCC[C@@]3(C(=O)OC)[C@@H]2C1=O`, with 2.14%.
For `COc1cccc(OCCCN2CCCCCC2)c1`, the inhibition was -1.65%.
The result for `COC(=O)C1=C(Nc2ccc(C)cc2)C=C(C)C(C(=O)OC)C1c1ccc(F)cc1` (centres undefined) reads -4.47%.
On to `Cc1cc(Nc2cccc(C)c2C)n2ncnc2n1`, for which the inhibition was 0.489%.
The result for `CCOC(=O)c1c(S(=O)(=O)NCC(=O)Nc2ccc(C)cc2)c(C)n(C)c1C` reads -0.878%.
The result for `O=C(N/N=C\c1cc(Br)c(Br)o1)C1COc2ccccc2O1` (centres undefined) reads 0.81%; that for `CN(C)S(=O)(=O)c1ccc2oc(SCC(=O)Nc3ccccc3F)nc2c1`, -2.69%; that for `COc1ccc(-c2ccc(Nc3ccc(S(=O)(=O)N4CCCC4)cc3)nn2)cc1OC`, -1.08%.
The result for `CCC1=C(C(=O)OC)C(c2cc(OC)ccc2OC)C(C#N)=C(N)O1` (centres undefined) reads -1.35%; that for `O=C(Cc1cc(=O)[nH][nH]1)N/N=C/c1ccccc1[N+](=O)[O-]`, 86.9% (active).
